In the OligoGym collection:

Molecular target: CAPRIN1
Assay: pooled miR-30 sensor sort-seq; sequence = guide strand
Settings: shRNA
Also: reference of the scale not given here.

Sequence	sensor-assay potency score (higher = more potent)
TTACATACTCTGTTGATTCAAC	0.0551
TTGATAGCCAGAGTAATCCCGG	-0.0464
TAGATAATAACTCTTCTGGTAA	-0.812
TATTGTTTTCTGAATATCTTGA	0.459
TTTCTGAATATCTTGACTTAGT	-0.78
TTTACATTGATTCCACTGCTAT	-0.568
AATATCTTGACTTAGTGCCATG	-1.68
TTGACTGAAAAACACGCTCAAC	-1.28
TAACATATTATGGTACACTGGC	0.119
TACAGGAACTTGATTAGGCTGA	0.0825
TTTCTTGTCGATCACCCCGAGA	-1.14

Molecular target: CASK
Assay: as above
Settings: shRNA

Sequence	sensor-assay potency score (higher = more potent)
TTTCTCTGTTGATACATCGTCG	-0.203
TTCATGTGCCACTACGTCGTGA	-0.762
ATTTGTGACTTGACACAGCGGC	0.473
TTACATAGATCTGTCGTCCTTT	0.751
TATATGTCTCCAATAACTCTAC	-0.605
TTGTGCTCTTACATAGATCTGT	0.417
TACATCGTCGTACAACACTGAA	-1.22
TAAAGCATTCCATCTGAGCTAT	-0.371
TAAGATGTCAGACTCCTTCTGC	0.313
TAGTAGTGTGTGAAGATGCTGA	0.139
TTTTGAAACTGTACCAGCCGAA	-0.413
TAAAATACGCTTTAGTTCCTTT	-0.108

Molecular target: CASP8
Assay: as above
Settings: shRNA

Sequence	sensor-assay potency score (higher = more potent)
TTCTTGTCATCCTTGTTGCTTA	-0.496
TTCATAGTTCACTTCAGTCAGG	-0.715
TTGAGGTGATGATAAATCCATT	-0.92
ATAGATAACAATCTGAATCATA	-0.657
TAGTTGATAGATAACAATCTGA	-0.246
TAACCTGCCTAACTCCACGTGC	-0.566
TTACTTTCAATAACCACCCTGG	0.486
TTTCTGCTGAAGTCCATCTTTT	-1.01
TTCTGAAATCTGATAGAGCATG	-1.4
TAGATTTGCTCTACTGTGCAGT	0.44
TAATGATTTAAAATAATCCAAG	-1.15
TTTACTTTCAATAACCACCCTG	0.433
TAAACTTTGTCCAAAGTCTGTG	-0.0888
TATTAATAGATGATCGACCCTC	-0.244
TTGATTTGGGCACAGACTCTTT	-0.862
TTCATAGTCGTTGATTATCTTC	-0.794
